This note sets out measurements from PubChem BioAssay AID2012 (Sanford-Burnham Center for Chemical Genomics, 2009).

The experiment has as its target Eukaryotic translation initiation factor 4H (Homo sapiens) (UniProt Q15056). The experiment in a line: human eIF4H binding inhibitors, primary screen, translation initiation inhibitor project, biochemical, uHTS, fluorescence polarization (AID 2012).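 Note: calls also rest on retests at 20 µM and on dose response follow-up.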 The settings on record: eIF4H fluorescence polarization binding assay, stronger effect = higher value. For orientation: In fluorescence polarisation assays a small probe gives low polarisation when free and higher when bound to something large.

SMILES strings stand for the structures. The campaign covered roughly 290,000 compounds. About 2,700 (0.93%) were called active. The rule behind the calls is not given here. Only a selection was taken, and actives are over-represented in it overall.

For the compound `CN(C(=O)C1CCN(c2ncnc3c2nc2n3CCCCC2)CC1)C1CCCCC1`, the inhibition (at 35 µM) was -2.5% (inactive).

In the case of `CN(C)S(=O)(=O)c1cccc(-c2nn(-c3ccccc3)cc2/C=C2\SC(=S)N(CC(=O)O)C2=O)c1`, where the note is “at 35 µM”, the inhibition was 47.3% (inactive). Regarding `Cc1cccc(NC(=O)c2sc3nc4c(c(-c5ccco5)c3c2N)CCC4)c1`, the inhibition runs as follows: (at 35 µM) 82.9% (active); (confirmation average, at 20 µM) 90.9%. With `O=S(=O)(c1ccc(Br)cc1)N1CCC(c2nc3ccccc3[nH]2)CC1`, the inhibition (at 35 µM) was -8.2% (inactive).

Turning to `Cc1ccc(-n2c(C)cc(/C=N/Nc3ccc([N+](=O)[O-])cn3)c2C)c(C)c1`, the inhibition (at 35 µM) is 6.6% (inactive). For `CCOC(=O)c1c(C)[nH]c(C2=NNC(=NC(C)COC)SC2)c1C` (stereo unspecified), the inhibition is -1.8% (active) (at 35 µM) and 93.1% (confirmation average, at 20 µM).

With `NS(=O)(=O)c1ccc(NC(=O)COC(=O)c2ccc(Cl)nc2)cc1`, the inhibition (at 35 µM) was 7.6% (inactive). `COc1ccc(Nc2ncnc3ccc(Br)cc23)c(OC)c1`: the inhibition (at 35 µM) is -9.9% (inactive). On to `Cc1cc(=O)n2[nH]c(-c3sccc3-n3c(C)ccc3C)cc2n1`, for which the inhibition is, setting by setting: (at 35 µM) 93.9% (active); (confirmation average, at 20 µM) 97.8%. In the case of `O=C(CN(C(=O)CCC(=O)Nc1nccs1)c1ccc(F)cc1)NCc1ccc2c(c1)OCO2`, where the note is “at 35 µM”, the inhibition is -1.4% (inactive). Consider `COc1ccc(Cl)cc1NC(=O)CCS(=O)(=O)c1cc2c(cc1C)NC(=O)CO2`, for which the inhibition (at 35 µM) is 3.9% (inactive). Take `CC(=O)N(CN1C(=O)C2CC=CCC2C1=O)c1cccc(Cl)c1` (stereo unspecified): the inhibition (at 35 µM) is 26% (inactive). In the case of `CCN(C(=O)COC(=O)c1cc(S(=O)(=O)N2CCc3ccccc32)ccc1OC)C1CCS(=O)(=O)C1` (stereo unspecified), the inhibition (at 35 µM) was 3.9% (active) and the inhibition (confirmation average, at 20 µM) amounted to 71.9%. For the compound `O=C(NCCCc1ccccc1)C(=O)NCC1OCCN1S(=O)(=O)c1ccccc1` (stereo unspecified), the inhibition (at 35 µM) was -4.1% (inactive).

For `COc1ccc(C(=O)NC(=S)N2CCCCC2c2cccnc2)cc1OC` (stereo unspecified), the inhibition (at 35 µM) was 2% (inactive). Regarding `CC(C)(C)C(=O)OCc1nc(-c2ccc(O)c(O)c2)cs1`, the inhibition (at 35 µM) was 1.2% (inactive).

On to `Cc1cc(/C=N/Nc2ccc([N+](=O)[O-])cn2)c(C)n1-c1cccc(C(=O)O)c1`, for which the inhibition (at 35 µM) is 54.4% (active). On to `Cc1cccc(NS(=O)(=O)c2ccc(C(=O)NCC(C)(C)N3CCOCC3)cc2)c1C`, for which the inhibition (at 35 µM) is -0.1% (inactive).

`O=C1CC(N2CCN(c3ccc(F)cc3)CC2)C(=O)N1c1ccccc1` (stereo unspecified): the inhibition (at 35 µM) was -4% (inactive). Consider `COc1ccc(CCNC(=O)C(=O)NCC2OCCN2S(=O)(=O)c2cccs2)cc1OC` (stereo unspecified), for which the inhibition (at 35 µM) is -4.1% (inactive). As to `CCOc1cccc(=O)c2c(C)n(CC3CCCO3)c(C)c12` (stereo unspecified), under “at 35 µM”, the inhibition was 79.5% (active).

Turning to `CCOC(=O)N1CC=C2C(C#N)=C(N)C(C#N)(C#N)[C@H](c3cccs3)[C@H]2C1`, the inhibition (at 35 µM) is 63.3% (active). On to `Cc1ccc(CNC(=O)C(=O)c2cn(CC(=O)N3CCOCC3)c3ccccc23)cc1`, for which the inhibition (at 35 µM) was -6.1% (inactive). `O=C(Nc1nnc(S(=O)(=O)N2CCCCCC2)s1)c1cccc(Br)c1`: where the note is “at 35 µM”, the inhibition is -8.4% (inactive). As for `NC(=O)c1c(NC(=O)CSc2nc(N)cc(=O)[nH]2)sc2c1CCCC2`, the inhibition (at 35 µM) is 15.5% (inactive). On to `Cc1c(Cl)cnc(NC(=O)COC(=O)c2ccc(S(=O)(=O)NCc3ccco3)cc2)c1Cl`, for which the inhibition is 58.6% (active) (at 35 µM) and 87.4% (confirmation average, at 20 µM).

As to `CCOc1ccc(Br)cc1S(=O)(=O)N1CCC(C(=O)O)CC1`, the inhibition (at 35 µM) was -7.6% (inactive). Regarding `COc1cc(CC(=O)NCc2cccs2)cc(OC)c1OC`, the inhibition (at 35 µM) was -15% (inactive). In the case of `CCC(Cc1ccccc1)NS(=O)(=O)c1ccc2c(c1)NC(=O)CS2` (stereo unspecified), under “at 35 µM”, the inhibition was -2.9% (inactive). For the compound `Cc1ccc(NS(=O)(=O)c2ccc(F)cc2)nc1`, the inhibition (at 35 µM) is -7.9% (inactive). Consider `NC(=O)c1ccc(Nc2ccc3nonc3c2[N+](=O)[O-])cc1`, for which the inhibition (at 35 µM) was -14.2% (inactive). The same measure, in the same setting: for `O=C(Nc1ccc(F)cc1)c1ccc(S(=O)(=O)NCc2cccnc2)cc1` the value was 10.1% (inactive); for `CN(C(=O)c1cc2c(=O)n3ccccc3nc2s1)C1CCCCC1`, -4.1% (inactive).

As for `CC(C)n1c(COc2ccccc2)nc2ccccc21`, the inhibition (at 35 µM) is -1.5% (inactive).

As for `Cc1ccc(CCC(=O)Nc2ncc(Cc3cc(Cl)ccc3Cl)s2)o1`, where the note is “at 35 µM”, the inhibition is 1.5% (inactive). On the same count and under the same terms, the figure for `COCCn1cnc2c1c(=O)n(CC(=O)NN)c(=O)n2Cc1ccccc1` is -8.7% (inactive). In the case of `O=C(NC1CCCC1)C(c1ccc(Cl)cc1)N(C(=O)c1csnn1)C1CC1` (stereo unspecified), where the note is “at 35 µM”, the inhibition was -6.1% (inactive). Take `COc1ccc(-c2nn(-c3ccccc3)cc2/C=C2/SC(=S)N(CCCC(=O)O)C2=O)c(C)c1`: the inhibition (at 35 µM) is 15.2% (inactive). Turning to `O=c1[nH]c(=S)[nH]c2[nH]c(=S)[nH]c12`, the inhibition (at 35 µM) is 88.2% (active). Consider `O=C(NCCCn1ccnc1)/C(=C\c1ccccc1F)NC(=O)c1ccccc1`, for which the inhibition (at 35 µM) is -6.4% (inactive). Regarding `Cc1cccc(NS(=O)(=O)c2ccc(-c3cnc(C4CC4)o3)cc2)c1`, the inhibition (at 35 µM) was -2.4% (inactive). `Cc1ccc(CS(=O)(=O)CCC(=O)NCc2ccc(F)cc2)cc1`: the inhibition (at 35 µM) was -4.5% (inactive). On to `CCOc1ccc(NC(=S)N2CCC(NC(=O)c3ccccc3)CC2)cc1`, for which, where the note is “at 35 µM”, the inhibition was -8.9% (inactive). On to `CC(C)c1ccc(OCC(O)CN2CCN(c3ccccn3)CC2)cc1` (stereo unspecified), for which, under “at 35 µM”, the inhibition is -9.3% (inactive). Same read-out and setting: the figure for `COc1ccc(OC)c(C(O)c2nc3ccccc3n2C)c1` (stereo unspecified) is -3.8% (inactive); for `CCCCc1nc2cc(C(=O)N3CCCCC3CCO)ccc2o1` (stereo unspecified) it is -1.1% (inactive).

Consider `O=C(/C=C/c1ccc2c(c1)OCO2)NCc1cn2cc(Cl)ccc2n1`, for which the inhibition is -3.3% (active) (at 35 µM) and 76.4% (confirmation average, at 20 µM). For the compound `COc1ccc(-n2c(-c3ccc(OC)c(OC)c3)n[nH]c2=S)cc1`, under “at 35 µM”, the inhibition is 7.7% (inactive). As to `Cc1ccc(OCC(=O)NC(C)c2ccccc2)c([N+](=O)[O-])n1` (stereo unspecified), the inhibition by setting is: (at 35 µM) -4.1% (inactive); (confirmation average, at 20 µM) -2.8%.

The inhibition is the drop in the measured response relative to a control, in per cent.
